These entries were drawn from the full list.
aSyn 5UTR act = Activators via SNCA 5'UTR binding, MLPCN | 7.1% of 300,000 active | alpha-synuclein 5'UTR reporter, activators screen | activity score, % (tested at 7.5 µM), hits read low; in the data active = activity score below about -60%
Active calls of the source: *.

SMILES	aSyn 5UTR act
COc1ccc(CNC(=O)CSc2nnc(NC(=O)c3ccccc3F)s2)cc1	-69*
CCc1ccc(N2Cc3ccccc3C2)cc1	-151*
Cc1ccc(/C=N/c2sc3c(c2C#N)CCC3)s1	-146*
O=C(NCC1CCCO1)c1ccc2nc(N3CCCCC3)sc2c1 (stereo not given)	-194*
Cc1ccc(C)n1-c1ccc(C(=O)Nc2ccccc2F)cc1	-157*
CN(C)C(=O)c1cc(C(=O)c2ccc(C(F)(F)F)cc2F)c[nH]1	-68*
CC(C)c1ccc(OCC(=O)N2CCCCCC2)c(Br)c1	-132*
COCCCC1CCN(C(=O)C2CCC(=O)N(CCc3ccccc3)C2)CC1 (stereo not given)	-74*
COc1ccc(-c2nnc(NC(=O)c3ccc(S(=O)(=O)N4CCc5ccccc5C4)cc3)o2)cc1	73
O=C1C=C(N2CCOCC2)c2ccccc2C1=O	114
CCC(=O)N1N=C(c2c(-c3ccccc3)c3cc(Cl)ccc3[nH]c2=O)CC1c1ccco1 (stereo not given)	42
Cc1noc(C(=O)Nc2sc3c(c2C#N)CCC3)c1Cl	-67*
C(=C\c1ccccc1)/CSc1ccccn1	-187*
CN(C)c1ccc(N=Nc2ccc(S(N)(=O)=O)cc2)cc1	-96*
Cn1c(CCNC(=O)c2ccco2)nc2cc(NC(=O)c3ccccc3)ccc21	-91*
OC1CCN(Cc2ccc(OCc3ccccc3)cc2)CC1	-70*
Cc1ccc(C(=O)NCCc2c[nH]c3ccccc23)s1	-178*
COC(=O)c1ccc2c(c1)C(=O)/C(=C/c1ccc(C)cc1)O2	-143*
CC(=O)OC(CC(=O)O)C[N+](C)(C)C (stereo not given)	68
Cc1ccc(-n2ncc(Cl)c2C(=O)NC2CC2)cc1	-153*
CCOc1ccc(-n2nc3ccc(NC(=O)c4ccc5c(c4)OCCO5)cc3n2)cc1	47
CNC(=O)c1ccc(-c2ccc(OC)cc2)s1	-151*
CC(/C=N/Nc1nc(C)cc(=O)[nH]1)=C\c1ccccc1	-67*
C/C(=N/NC(=O)c1cc2ccccc2cc1O)C1C(=O)c2ccccc2C1=O	-94*
COc1ccc(C(=O)Nc2sc3c(c2C(=O)O)CC(C)(C)OC3)cc1	63
SMILES	aSyn 5UTR act
Cc1ccc(OCc2cc(C(=O)N3CCCC3)no2)cn1	-70*
O=C(Nc1ccccc1)C1=C[C@@H](c2ccc3c(c2)OCO3)C[C@@H](OCCCCO)O1	-112*
Cc1ccc(-n2nc(C)c(NC(=O)CCl)c2C)cc1C	-220*
CN1CCN(/N=C/c2ccc(-c3ccc([N+](=O)[O-])cc3Cl)o2)CC1	-104*
CC(C)COc1ncnc2c1sc1nc3c(cc12)COC(C)(C)C3	-117*
Cc1cccc(-n2c(C)cc(C=C3C(=O)c4ccccc4C3=O)c2C)c1	-91*
CSCc1c(C(=O)NC2CCCc3ccccc32)oc2ccccc12 (stereo not given)	51
CCc1ccc(-n2nc3ccc(NC(=O)c4ccc5c(c4)OCO5)cc3n2)cc1	-66*
Cc1ccc(C(=O)NCCC(=O)N2CCOCC2)cc1	-101*
Fc1cccc(F)c1-c1nc(-c2ccncc2)no1	-142*
Cc1ccc(C(=O)OCC(=O)c2c[nH]c3ccccc23)cc1NC(=O)c1ccco1	-70*
COc1ccc(NC(=O)c2cccc(OS(=O)(=O)N(C)C)c2)cc1	-116*
CC(Oc1ccc(Cl)cc1Cl)C(=O)Nc1cccc(O)c1 (stereo not given)	-62*
CCN1CCN(c2cc(C)c3cc(NC(=O)c4cc(OC)cc(OC)c4)ccc3n2)CC1	-98*
CCNc1oc(-c2cccc3ccccc23)nc1C#N	-88*
O=C(Nc1ccc2c(c1)CCC2)c1cccc(F)c1	-143*
CC(C)=CC(=O)Nc1nnc(C(C)C)s1	-119*
COC(=O)c1sc2nc3c(cc2c1N)CCCC3	-143*
Cc1ccccc1NC(=O)C(=O)c1cn(C)c2ccccc12	-133*
CCCC(=O)Nc1ccc(-c2csc(-c3cccnc3)n2)cc1	-114*
COc1ccc(NC(=O)c2cccc3ccccc23)cc1	-96*
COc1ccc(/C=C2\CN(Cc3ccccc3)C/C(=C\c3ccc(OC)cc3OC)C2=O)c(OC)c1	-68*
COC(=O)c1cc2c(s1)-c1ccc(OC)cc1CC2	-212*
CC(Cc1cccs1)NC(=O)Nc1ccc(Cl)cc1 (stereo not given)	-221*
N#C/C(=C\c1ccc(N2CCCC2)c([N+](=O)[O-])c1)c1nc2ccccc2[nH]1	-80*
SMILES	aSyn 5UTR act
O=C(c1cc(-c2ccccc2O)on1)N1CCOCC1	-115*
CN(C)Cc1c(O)ccc2cc(-c3nc4ccccc4n3C)c(=O)oc12	-70*
Cc1cc(O)ccc1Nc1nc(-c2cccnc2)cs1	-281*
N=c1oc2ccccc2cc1-c1nc(-c2ccc(Cl)cc2)cs1	-82*
COc1ccc2c(c1)O/C(=C\c1ccccc1C)C2=O	-131*
O=C(NC(=S)Nc1ccc(N2CCOCC2)cc1)c1cccc(Cl)c1	-72*
C(=C\c1ccncc1)/c1ccccc1	-73*
Cc1n[nH]c(=O)n1-c1ccc(OCc2ccccc2)cc1	-91*
COc1ccc(Cl)cc1C(=O)Nc1ccc2c(c1)OCO2	-130*
O=C(CSc1nc2ccccc2[nH]1)N1CCCCC1	-136*
CCOC(=O)c1ccc(NC(=O)N(CC)CC)cc1	-115*
CCC(C)NC(=O)CSc1nc2ccsc2c(=O)n1NC(=O)c1ccccc1 (stereo not given)	-67*
CC(=O)NCCc1nc2cc(NC(=O)COc3cccc(C)c3)ccc2n1C	-62*
O=c1c([N+](=O)[O-])c(N2CCOCC2)c2ccccc2n1Cc1ccccc1	46
Cn1c(/C=C/c2ccc(Cl)cc2)c([N+](=O)[O-])c(=O)n(C)c1=O	-147*
CCOC(=O)c1cc(-c2ccc(C)cc2)nc2nc(SC)[nH]c(=O)c12	49
CC(=O)Nc1ccc2nc(-c3cccs3)[nH]c2c1	-110*
OC(COc1ccc2cc(Br)ccc2c1)CN1CCCC1 (stereo not given)	-97*
C/C(=N/NC(=O)c1ccc(C)s1)c1cccc(NC(=O)COc2ccc(Cl)cc2C)c1	-73*
O=P(O)(O)c1ccccc1OCCOCCOCCOCCOc1ccccc1P(=O)(O)O	-130*
Cc1c(C(=O)NCC2CCCO2)sc2nc(-c3ccc(F)cc3)cn12 (stereo not given)	-84*
COc1cccc(NC(=O)C2Cc3ccccc3CN2C(=O)c2ccco2)c1 (stereo not given)	-94*
COc1ccc(/C=N/NC(=O)c2cccnc2)cc1COc1ccc(NC(C)=O)cc1	-84*
O=C(NC1CC1)c1ccc2c(Cl)c3c(nc2c1)CCCC3	-87*
CC(CNS(=O)(=O)c1cc(Cl)ccc1Cl)CN(C)C (stereo not given)	-159*
SMILES	aSyn 5UTR act
Cc1ccoc1C(=O)Nc1ccc(CC(=O)O)cc1	84
Cc1ccc(S(=O)(=O)Nc2cccc(-c3ccc(N4CCCCCC4)nn3)c2)cc1	-125*
Fc1cccc(/C=N/Nc2cc(N3CCOCC3)ncn2)c1	-108*
O=C1/C(=C\c2cccs2)Sc2ccc3ccccc3c21	-165*
CC1C/C(=C/c2ccccn2)C(=O)/C(=C/c2ccccn2)C1 (stereo not given)	89
O=C(Nc1ccc2oc(-c3cccnc3)nc2c1)c1ccco1	-135*
O=C(Nc1nc2ccc(F)cc2s1)C1CCN(S(=O)(=O)c2cc([N+](=O)[O-])ccc2Cl)CC1	-197*
NNC(=O)c1cc2cc3ccccc3nc2s1	-94*
CCOc1cccc(C(=O)NC(=S)Nc2ccc3c(c2)OCCO3)c1	-87*
Cc1ccc(C(=O)Cn2c(-c3ccccc3)noc2=O)cc1	-100*
COc1ccc2oc(=O)c(C(=O)N3CCN(c4ccccc4C)CC3)cc2c1	-157*
Oc1ccc(/C=N/Nc2ncc(Cl)cc2Cl)cc1	-73*
COc1ccccc1Nc1nc(N)nc(-c2cc3ccccc3o2)n1	-62*
O=C(NCCSc1ccccn1)c1ccc(Cl)cc1Cl	-93*
COc1cccc(NC(=O)COc2cc(O)c3c(c2)OC(C)(C)CC3=O)c1	-87*

Screening data as filed in PubChem.
